Bioassay records from PubChem BioAssay.
Shown are actives, neighbours in structure and some others; about 3.5% of the full set was active somewhere.
GPR151 activ: activates the human receptor GPR151 | Q8TDV0 | PathHunter beta-arrestin GPR151 cells, luminescence | activation, % at 11.2 µM | 1% of 650,000 active; in the data active means activation above about 4.9%
TEAD-YAP inh: TEAD-YAP interaction inhibition; HEK-TIYL cells, TEAD-Gal4/YAP UAS-luciferase luminescence; 1.4% of 640,000 active; inhibition, % at 9.12 µM; AID 1259422; in the data active means inhibition above about 32%
FBW7 act: human FBW7 E3 ligase activation, primary screen | normalized activity (activation), % at 26.1 µM | 0.13% of 650,000 active | AlphaScreen FBW7–phospho-cyclin E peptide binding, activator screen | Q969H0; in the data active means normalized activity above about 1.9%;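 further: purified mutant Fbw7 with reduced substrate affinity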
MITF inh: blocks human microphthalmia-associated transcription factor | O75030 | AID 1259374 | inhibition, % at 2.6 µM | 0.91% of 650,000 active | AlphaScreen MITF homodimerization, bead proximity signal; in the data active means inhibition above about 50%
Target sequence (O75030 whole entry, looked up): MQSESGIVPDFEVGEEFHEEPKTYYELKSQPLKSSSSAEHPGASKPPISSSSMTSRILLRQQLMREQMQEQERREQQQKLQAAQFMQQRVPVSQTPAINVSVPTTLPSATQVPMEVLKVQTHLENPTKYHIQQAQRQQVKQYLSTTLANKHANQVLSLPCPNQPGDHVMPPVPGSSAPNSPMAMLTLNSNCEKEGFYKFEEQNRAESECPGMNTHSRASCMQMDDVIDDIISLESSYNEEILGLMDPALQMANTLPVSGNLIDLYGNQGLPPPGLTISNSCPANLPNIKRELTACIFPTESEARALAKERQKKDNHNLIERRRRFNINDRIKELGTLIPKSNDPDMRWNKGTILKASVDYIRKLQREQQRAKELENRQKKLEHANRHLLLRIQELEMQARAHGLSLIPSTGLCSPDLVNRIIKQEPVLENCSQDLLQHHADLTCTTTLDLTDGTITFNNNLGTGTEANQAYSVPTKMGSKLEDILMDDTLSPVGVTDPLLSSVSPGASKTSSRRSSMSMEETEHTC
GPR151 confirm: confirmation of human GPR151 activators; GPR151 PathHunter beta-arrestin cells, luminescence, 90 min; % of EA-reagent control over plate median; AID 1508609; shares compounds with GPR151 activ; activation, % at 11.2 µM; 6,700 tested, under 10 active;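 active means mean percent activation across replicates above the confirmation screen cutoff of 4.91%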
GPR119 counter: activates human GPR119 in a GPR151 counter-screen. shares compounds with GPR151 activ. activation, % at 11.2 µM. GPR119 PathHunter beta-arrestin cells, luminescence, 90 min; 0 = compound-well median, 100 = enzyme-acceptor control. 0.3% of 6,700 active;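 active means mean percent activation in the counterscreen above 29.09%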;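 further: counterscreen on off-target GPR119 to flag nonselective hits from the GPR151 activator screen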
Hits are given with their value; – = inactive; · = no result shown.

SMILES | GPR151 activ | TEAD-YAP inh | FBW7 act | MITF inh | GPR151 confirm | GPR119 counter
COc1ccc(C2=CC(c3cc(OC)c(OC)c(OC)c3)n3nnnc3N2)cc1 (stereo not given) | 7.3 | 61.4 | – | – | – | –
CC(C(=O)N1c2ccccc2CC1C)N1CCN(c2ccccn2)CC1 (stereo not given) | 5.3 | – | – | – | – | –
Cc1ccc(Nc2ccc3nonc3c2[N+](=O)[O-])cc1C | – | – | – | – | · | ·
COc1ccc(C(=O)OCC(=O)c2cc(C)n(CC(F)(F)F)c2C)cc1[N+](=O)[O-] | – | – | – | – | · | ·
Cc1ccc(Cl)cc1NC(=O)CC(O)(C(F)(F)F)C(F)(F)F | 5.2 | – | – | – | – | –
CCCCn1c(O)c(Nc2ccc3c(c2)=NC(=O)N=3)c2ccccc21 | 6.8 | – | – | – | – | –
O=C(O)c1ccc(CN2CCN(c3ccc([N+](=O)[O-])cc3)CC2)cc1 | – | – | – | – | · | ·
CCSc1nc2sccn2c(=O)c1C(=O)Nc1cc(-c2ccccc2)nn1C | – | – | – | – | · | ·
COc1ccc(Cl)cc1S(=O)(=O)NC(C)c1ccccc1 (stereo not given) | – | – | – | – | · | ·
O=C(Nc1nc2ccccc2s1)c1cccc(Cl)c1Cl | – | – | – | – | · | ·
COc1cc(N2CCOCC2)ccc1/C=C1\C(=O)NC(=S)N(c2ccc(F)cc2)C1=O | 5.2 | – | – | – | – | –
CCN(CC)c1cc(N)c([N+](=O)[O-])cc1F | 6.5 | – | – | – | – | –
COC(=O)c1c(NC(=O)c2ccc(S(=O)(=O)N3CC(C)OC(C)C3)cc2)sc2c1CC(C)(C)NC2(C)C (stereo not given) | – | – | – | – | · | ·
CN(CC(=O)Nc1ccccc1F)S(=O)(=O)c1cccc2cnccc12 | 5.4 | 37.1 | – | – | – | –
COc1cc(CN2CCC(O)CC2)cc(Br)c1O | – | – | – | – | · | ·
CCc1ccccc1OCC(=O)NCc1ccccc1 | 5.8 | – | – | – | – | –
CCOC(=O)c1nccn1Cc1ccccc1Cl | 9.4 | – | – | – | – | –
O=C1/C(=C\c2ccco2)N2CCC1CC2 | – | – | – | – | · | ·
COc1ccc(C(=O)Nc2cc(=O)n(C)c(=O)n2C)cc1 | – | – | – | – | · | ·
O=C(COC(=O)C1CCN(S(=O)(=O)c2ccc(F)cc2)CC1)c1ccc(F)cc1 | – | – | – | – | · | ·
O=C(CCCn1c(=S)[nH]c2cc3c(cc2c1=O)OCO3)NCc1cccc(Cl)c1 | 5.3 | – | – | – | – | –
CNC(=O)COC(=O)c1sccc1C | – | – | – | – | · | ·
O=C(CN1CCC(O)CC1)N1c2ccccc2Sc2ccc(C(F)(F)F)cc21 | 8.4 | – | – | – | – | –
Clc1ccc(CNc2nc(Cc3ccccc3)nc3sc4c(c23)CCCC4)cc1 | – | – | – | – | · | ·
Cc1ccc(CC2SC(=Nc3ccccc3)NC2=O)cc1 (stereo not given) | – | – | – | – | · | ·
SMILES | GPR151 activ | TEAD-YAP inh | FBW7 act | MITF inh | GPR151 confirm | GPR119 counter
NNC(=O)c1cc(-c2ccc(F)cc2)nc2ccccc12 | 6.1 | – | – | – | – | –
COc1ccc(C)cc1S(=O)(=O)NC1CCCCCC1 | – | – | – | – | · | ·
O=C(NCc1ccccc1)c1nn(C23CC4CC(CC(C4)C2)C3)cc1[N+](=O)[O-] | 5.6 | – | – | – | – | –
CCCc1ccc(S(=O)(=O)Nc2ccc3c(c2)CC(=O)N3C)cc1 | 4.9 | – | – | – | – | –
Cc1cc(C)cc(N(C(C)C(=O)O)S(C)(=O)=O)c1 (stereo not given) | 5.5 | – | – | – | – | –
C/C(=N\NC(=O)Cn1nnc(-c2ccccc2)n1)c1nonc1C | 16 | – | – | – | – | –
O=C(COc1ccccc1[N+](=O)[O-])N/N=C/c1ccccc1O | – | – | – | – | · | ·
O=C(COC(=O)CN1C(=O)C2CCCCC2C1=O)Nc1ccc(F)c(Cl)c1 (stereo not given) | – | – | – | – | · | ·
Cn1ccc(C(=O)NCC2Cc3cc(-c4cnccn4)cc(Cl)c3O2)n1 (stereo not given) | – | – | – | – | · | ·
O=C1CCC(C(=O)NCc2nnc3n2CCN(Cc2ccccc2C(F)(F)F)CC3)N1 (stereo not given) | 9.8 | – | – | – | – | –
O=C1OC(c2ccccc2)OC(=O)C1=Cc1cc2c(cc1[N+](=O)[O-])OCO2 (stereo not given) | – | – | – | – | · | ·
CC1CC(C)CN(C(=O)c2ccc(-c3nnc(-c4ccccc4)o3)cc2)C1 (stereo not given) | – | – | – | – | · | ·
CC(C)(C)c1csc(CN2CCN(S(C)(=O)=O)CC2)n1 | – | – | – | – | · | ·
O=c1[nH]cnc2c1[nH]c1ccccc12 | 8.7 | – | – | – | – | –
CCOC(=O)CSc1nc2cc(C(=O)NC3CCCCC3)ccc2c(=O)n1Cc1ccccc1 | – | – | – | – | · | ·
CC(=O)N1CCc2cc(S(=O)(=O)NC(CC(C)C)C(=O)N3CCCCCC3)ccc21 (stereo not given) | – | – | – | – | · | ·
CCn1cc2c(n1)C(=O)N(c1ccccc1)C1c3ccccc3C(=O)N21 (stereo not given) | – | – | – | – | · | ·
COC(=O)CN1C(=O)S/C(=C/c2ccc(OCC(=O)O)c(Br)c2)C1=O | 6.9 | – | – | – | – | –
COCCOC(=O)c1[nH]c2c(c1C)C(=O)CC(c1ccc(N(C)C)cc1)C2 (stereo not given) | – | – | – | – | · | ·
CC(C)(C)OC(=O)NC(Cc1ccc(Cl)cc1)c1nc2ccc(-c3ccncc3)cc2[nH]1 (stereo not given) | – | – | – | – | · | ·
O=C(NCCc1ccccc1)C1CCN(C2CCN(C(=O)C3CC34CCC4)CC2)CC1 (stereo not given) | – | – | – | – | · | ·
CC[C@@H]1NC(=O)[C@@H]2C[C@H](NC(=O)OCc3ccccc3)CN2C1=O | 5.8 | – | – | – | – | –
CCCOc1ccccc1CNC(C)(C)C | 9.3 | – | – | – | – | –
COC(=O)c1cccc2c1NC(c1ccc(Br)cc1)C1CC=CC21 (stereo not given) | – | – | – | – | · | ·
O=C1NC(=O)N(CCC2=CCCCC2)C1=O | 10 | – | – | – | – | –
SMILES | GPR151 activ | TEAD-YAP inh | FBW7 act | MITF inh | GPR151 confirm | GPR119 counter
CCOC(=O)c1cnc2cc(C)nn2c1N | 9.4 | – | – | – | – | –
CCc1ccc(NC(=O)C(=O)N/N=C/c2ccc(C)o2)cc1 | – | – | – | – | · | ·
COc1ccc(S(=O)(=O)NNC(=S)NC(=O)c2ccccc2)cc1 | – | – | – | – | · | ·
CC1CCN(C(=O)Cn2nc(SCc3ccccn3)nc2N)CC1 | 16.6 | – | – | – | – | –
CCOC(=O)c1c(NC(=O)CC)sc2c1CCC/C2=N/OC(C)=O | – | – | – | – | · | ·
CCC(=O)Nc1nc2c(Cl)ccc(Cl)c2s1 | – | – | – | – | · | ·
NC(=O)c1ccccc1NC(=O)Nc1ccc(Br)cc1Cl | – | – | – | – | · | ·
COc1cc(NC(=O)c2cccc(-n3cc(Nc4nncn4-c4ccccc4)cn3)c2)ccc1N1CCOCC1 | – | – | – | – | · | ·
